The panel holds about 83,000 compounds, 20% with a hit somewhere; the sample as a whole holds those more often.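 The endpoint reported here, percent growth, reads 100 for growth as untreated, 0 for no net growth and -100 for all cells dead.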 A number with no mark means an inactive call. Calls of active or inactive are those of the source. How the source made its calls: active means growth percent below 10; inactive means the rest.
tested on: MDA-MB-468 breast; assay: NCI-60 one-dose screen, 48 h (100 = growth as untreated, 0 = no growth, -100 = all killed); settings: 10 µM unless noted

Row | SMILES | growth
1 | CCCCCCCCCCCCCCCCN=C(CC(=O)O)C(=O)O | 95.2%
2 | COc1ccc(-c2nnc(N3CCN(C(=O)CN4CCN(c5ccc(Cl)cc5)CC4)CC3)nc2-c2ccc(OC)cc2)cc1 | 74%
3 | COc1cc(OC)cc(C(=O)C[n+]2cccc3cc[nH]c32)c1 | 90.9%
4 | CCOC(=O)c1c(-c2ccc(O)cc2)c(C#N)c2c(C#N)c(N)nn2c1N | 35.2%
5 | Cc1[nH]c2ccc(F)cc2c1CCNC(=O)C1CCN(C(=O)c2ccccc2)C1 (centres undefined) | 86.8% [25 µM]
6 | COc1cc2cc(Oc3ccc(NC(=O)c4cccc(C(F)(F)F)c4)cc3)c(C)nc2cc1OC | 9.35% (active)
7 | COc1ccc2c(c1)[nH]c(=O)c1c3cccnc3cn21 | 6.19% (active)
8 | c1ccc(-c2cc3cc4ccccc4cn3c2)cc1 | 79.8%
9 | CNCCCNc1ccnc2cc(Cl)ccc12 | -85% (active)
10 | COc1cc(-c2cc(/C=C3\C(=O)Nc4ccccc43)[nH]n2)cc(OC)c1OC | 82%
11 | O=C(CSc1nc2sc3c(c2c(=O)n1-c1ccccc1)CCCCC3)N/N=C/c1cccc([N+](=O)[O-])c1 | 19.2%
12 | CC1(C)CC[C@]2(C(=O)Nc3ccccn3)CC[C@]3(C)C(=CC[C@@H]4[C@@]5(C)C/C(=C/c6cccnc6)C(=O)C(C)(C)[C@@H]5CC[C@]43C)[C@H]2C1 | 17.2%
13 | N#Cc1ccc(NC2c3ccccc3CC2O)cc1 (centres undefined) | 107%
14 | CC1(C)CC[C@]2(C(=O)O)CC[C@]3(C)C(=CCC4[C@@]5(C)C[C@@H](O)[C@@H]6OC(c7ccccc7O)OC[C@@]6(C)C5CC[C@]43C)C2C1 (some centres undefined) | 69.4%
15 | COc1ccc(-n2c(SCc3cc(OC)c(OC)c(OC)c3)nc3ccc(C)cc3c2=O)c(OC)c1 | 17.1%
16 | CCCCCCCCCCCCCCCC1=NC(C)(C)CN1C(C)C | -58.8% (active)
17 | COc1ccc(C(=O)c2cc3c(N)c(C(=O)Nc4ccc(Cl)cc4)sc3nc2C)cc1 | 76.7%
18 | COc1ccc(OC)c(-c2cc(-c3ccc(Cl)cc3)c3c(N)c(C(=O)c4ccc(Cl)cc4)sc3n2)c1 | 117%
19 | COc1ccc(-c2ccc(C)n2-c2ccc(-c3nc4ccccc4s3)cc2)cc1 | 3.77% (active)
20 | COc1ccc([C@H]2[C@H](C(=O)Nc3cccnc3)c3ccccc3C(=O)N2c2ccccc2)cc1 | 97.7%
21 | C=C1CC[C@H](C(C)C)[C@@H]2[C@H]1[C@H]1CC(=C)[C@@H](O)CC[C@@](C)(O)[C@@H]2O1 | 89%
22 | CC(C)C1=C[C@@]23CC[C@@H]4[C@](C)(CCC[C@@]4(C)C(=O)N4CCCNCC4)[C@H]2C[C@@H]1[C@H]1C(=O)CCC(=O)[C@H]13 | 101%
23 | CC1(c2ccccc2Cl)NC(=O)NC1=O (centres undefined) | 96.7%
24 | CCCCn1c(-c2ccc(C(=O)O/N=C(\N)c3ccc(OC)cc3)cc2)nc(-c2ccccc2)c1-c1ccccc1 | -14.4% (active)

From PubChem BioAssay (NCI)
